# Source: PubChem BioAssay
# Active and inactive are the calls of the source.
# Columns and labels:
# [1] = tested on: Plasmodium falciparum Sir2 (PF13_0152, Sir2A); assay: pfSir2 binders on small-molecule microarrays, primary screen, biochemical, small-molecule microarray, 635 nm fluorescence (AID 1098); conditions: small-molecule microarray binding, fluorescence 635 nm; higher = more signal;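 further: score merges spot fluorescence intensity with its signal-to-noise ratio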
# [2] = small-molecule microarray binders of probe aDKK1, primary screen, biochemical, biotinylated probe, 635/667 nm fluorescence (AID 1099); conditions: higher = more signal;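 further: score merges 667nm spot fluorescence with signal to noise across triplicate slides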
# [3] = small-molecule microarray binders of probe aCHRDL2, primary screen, biochemical, biotinylated probe, 635/667 nm fluorescence (AID 1100); conditions: higher = more signal
# [4] = splicing luciferase reporter signal modulators, primary screen, spliceosome inhibition project, cell-based, HEK293, splice +/- reporter (AID 1101); conditions: luminescence, 24 h, higher = more signal, called active from +8 up or from −8 down;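 further: HEK293 cells carrying a splicing-competent luciferase reporter gene; test concentration not given here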
# [5] = target: Fibroblast growth factor 10 (Homo sapiens) (UniProt O15520); assay: FGF10 binders on small-molecule microarrays, primary screen, biochemical, small-molecule microarray, 635 nm fluorescence (AID 1102); conditions: FGF10 binding, fluorescence 635 nm, higher = more signal
# Chain of Fibroblast growth factor 10 (Homo sapiens) (O15520 whole entry, looked up): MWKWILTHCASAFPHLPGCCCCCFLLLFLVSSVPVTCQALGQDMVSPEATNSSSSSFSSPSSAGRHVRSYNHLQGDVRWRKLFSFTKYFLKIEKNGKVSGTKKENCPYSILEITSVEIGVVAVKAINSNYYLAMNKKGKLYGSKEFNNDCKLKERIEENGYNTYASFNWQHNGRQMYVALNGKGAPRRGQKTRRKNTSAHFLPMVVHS
# [6] = tested on: glycogen synthase kinase-3 (GSK3A per assay name; protocol says GSK3B); assay: GSK3 binders on small-molecule microarrays, primary screen, biochemical, small-molecule microarray, 635 nm fluorescence, GSK3A (AID 1103); conditions: small-molecule microarray binding, fluorescence 635 nm; higher = more signal; further: the record names both GSK3A and GSK3B
# [7] = target: Epidermal growth factor receptor (Homo sapiens) (UniProt P00533); assay: EGFR binders on small-molecule microarrays, primary screen, biochemical, small-molecule microarray, 635 nm fluorescence (AID 1104); conditions: EGFR binding, higher = more signal;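 further: score merges 667 nm emission intensity with spot signal to noise over triplicate slides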
# Chain of Epidermal growth factor receptor (Homo sapiens) (P00533 whole entry, looked up): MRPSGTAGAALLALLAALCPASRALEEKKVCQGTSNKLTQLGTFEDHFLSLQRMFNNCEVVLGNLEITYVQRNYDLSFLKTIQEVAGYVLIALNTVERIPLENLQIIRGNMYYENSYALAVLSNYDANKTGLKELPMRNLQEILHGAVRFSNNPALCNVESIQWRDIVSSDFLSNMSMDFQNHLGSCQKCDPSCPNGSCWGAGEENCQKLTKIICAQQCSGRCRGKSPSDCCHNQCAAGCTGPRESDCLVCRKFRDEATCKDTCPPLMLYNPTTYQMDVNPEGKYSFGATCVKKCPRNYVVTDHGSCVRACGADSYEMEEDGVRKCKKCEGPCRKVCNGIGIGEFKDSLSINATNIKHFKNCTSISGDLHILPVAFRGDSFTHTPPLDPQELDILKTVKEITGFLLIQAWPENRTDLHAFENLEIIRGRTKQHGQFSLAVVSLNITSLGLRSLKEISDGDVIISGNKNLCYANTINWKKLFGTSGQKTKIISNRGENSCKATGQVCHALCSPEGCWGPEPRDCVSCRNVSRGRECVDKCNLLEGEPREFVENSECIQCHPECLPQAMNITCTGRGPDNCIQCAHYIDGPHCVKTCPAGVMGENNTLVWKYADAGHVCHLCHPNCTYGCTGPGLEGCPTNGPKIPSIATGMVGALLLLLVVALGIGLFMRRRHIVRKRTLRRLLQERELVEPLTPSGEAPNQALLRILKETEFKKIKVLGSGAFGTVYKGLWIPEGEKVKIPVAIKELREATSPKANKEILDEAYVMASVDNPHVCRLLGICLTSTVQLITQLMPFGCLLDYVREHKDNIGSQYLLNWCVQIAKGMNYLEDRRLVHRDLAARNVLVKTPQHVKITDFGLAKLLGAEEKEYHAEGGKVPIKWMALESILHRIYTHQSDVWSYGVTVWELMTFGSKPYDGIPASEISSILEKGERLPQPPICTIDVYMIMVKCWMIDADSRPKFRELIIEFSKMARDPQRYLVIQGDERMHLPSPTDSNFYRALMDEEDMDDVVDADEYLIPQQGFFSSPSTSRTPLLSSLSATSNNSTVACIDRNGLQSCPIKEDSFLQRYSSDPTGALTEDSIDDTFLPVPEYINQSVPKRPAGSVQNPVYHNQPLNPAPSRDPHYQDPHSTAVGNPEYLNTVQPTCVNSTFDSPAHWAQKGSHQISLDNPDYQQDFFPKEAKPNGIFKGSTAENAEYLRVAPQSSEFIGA
# [8] = target: Follistatin-related protein 3 (Homo sapiens) (UniProt O95633); assay: FSTL3 binders on small-molecule microarrays, primary screen, biochemical, small-molecule microarray, 635 nm fluorescence (AID 1105); conditions: FSTL3 binding, higher = more signal;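 further: score merges emission near 667 nm and signal to noise per printed spot across three slides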
# Chain of Follistatin-related protein 3 (Homo sapiens) (O95633 whole entry, looked up): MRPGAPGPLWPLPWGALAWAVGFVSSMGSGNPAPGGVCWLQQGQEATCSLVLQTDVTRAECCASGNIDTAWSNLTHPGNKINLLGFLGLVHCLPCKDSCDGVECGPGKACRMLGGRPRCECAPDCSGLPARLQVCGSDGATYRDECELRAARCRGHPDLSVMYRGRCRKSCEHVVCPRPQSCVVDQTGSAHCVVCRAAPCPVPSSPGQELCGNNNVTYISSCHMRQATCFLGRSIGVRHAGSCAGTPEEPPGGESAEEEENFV
# [9] = target: Dickkopf-related protein 1 (Homo sapiens) (UniProt O94907); assay: DKK1 binders on small-molecule microarrays, primary screen, biochemical, small-molecule microarray, 635 nm fluorescence scan (AID 1106); conditions: DKK1 binding, higher = more signal;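 further: score merges emission near 667 nm with signal to noise over three replicate slides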
# Chain of Dickkopf-related protein 1 (Homo sapiens) (O94907 whole entry, looked up): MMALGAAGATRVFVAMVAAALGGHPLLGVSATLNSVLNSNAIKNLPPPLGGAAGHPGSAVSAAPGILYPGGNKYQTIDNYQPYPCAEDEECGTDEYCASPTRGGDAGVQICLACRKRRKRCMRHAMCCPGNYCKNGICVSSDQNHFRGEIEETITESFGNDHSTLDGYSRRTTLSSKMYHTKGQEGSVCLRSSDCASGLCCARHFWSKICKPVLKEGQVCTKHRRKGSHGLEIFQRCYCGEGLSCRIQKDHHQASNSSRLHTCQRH
# [10] = tested on: Inhibin beta A chain (activin A); assay: INHBA (activin A) binders on microarrays, primary screen, biochemical, small-molecule microarray, 635 nm fluorescence scan (AID 1107); conditions: small-molecule microarray binding, higher = more signal;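 further: mouse activin A protein probed at 4.33 µg/mL on printed slides; score merges bound-protein fluorescence near 667 nm with spot signal-to-noise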
# [11] = tested on: Human papillomavirus type 1a protein E7 (residues 44-93); assay: HPV1a E7 fragment binders on microarrays, primary screen, biochemical, small-molecule microarray, residues 44-93, 635 nm fluorescence (AID 1108); conditions: small-molecule microarray binding, fluorescence 635 nm; higher = more signal;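 further: E7 fragment applied at 1 µg/mL in TBST for 1 h at 4 C; score combines spot fluorescence with its signal to noise ratio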
# [12] = modulators of HCV replicon luciferase signal, primary screen, HCV replication inhibitor project, Huh7 cells, luciferase reporter (AID 1109); conditions: 48 h, higher = more signal;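 further: huh7 hepatoma cells harbouring a luciferase neomycin HCV replicon reporter; luciferase luminescence as measure of HCV replicon replication; test concentration not given here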
# [13] = target: Left-right determination factor 2 (Homo sapiens) (UniProt O00292); assay: LEFTY2 binders on small-molecule microarrays, primary screen, biochemical, small-molecule microarray, 635 nm fluorescence scan (AID 1110); conditions: LEFTY2 binding, higher = more signal
# Chain of Left-right determination factor 2 (Homo sapiens) (O00292 whole entry, looked up): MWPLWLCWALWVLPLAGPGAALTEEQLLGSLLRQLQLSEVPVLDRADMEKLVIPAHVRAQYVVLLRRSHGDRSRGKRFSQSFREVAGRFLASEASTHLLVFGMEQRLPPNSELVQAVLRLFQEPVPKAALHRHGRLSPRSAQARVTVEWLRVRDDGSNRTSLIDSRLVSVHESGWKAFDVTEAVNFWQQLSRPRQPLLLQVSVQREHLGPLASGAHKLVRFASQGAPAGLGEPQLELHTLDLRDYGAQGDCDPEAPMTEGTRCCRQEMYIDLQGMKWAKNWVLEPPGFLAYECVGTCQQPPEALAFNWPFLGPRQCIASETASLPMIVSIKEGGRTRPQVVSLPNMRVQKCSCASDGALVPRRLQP
# [14] = target: Calmodulin-1 (Homo sapiens) (UniProt P0DP23); assay: CALM1 binders on microarrays, EGTA buffer, profiling panel, biochemical, small-molecule microarray, Cy5-labelled CALM1 (AID 1111); conditions: Cy5-CALM1 binding fluorescence, higher = more signal;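 further: labelled calmodulin applied in Tris saline Tween buffer holding calcium plus EGTA and DTT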
# [15] = target: Calmodulin-1 (Homo sapiens) (UniProt P0DP23); assay: calcium-bound CALM1 binders on microarrays, profiling panel, artefact control for SMM control-protein annotation, biochemical, small-molecule microarray, Cy5-labelled CALM1, plus calcium (AID 1112); conditions: Cy5-CALM1 binding fluorescence, higher = more signal;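 further: score merges spot fluorescence with signal to noise from triplicate slides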
# [16] = small-molecule microarray binders of probe aWnt5a, primary screen, biochemical, biotinylated probe, 635/667 nm fluorescence (AID 1113); conditions: higher = more signal;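 further: score merges 667 nm fluorescence intensity with signal-to-noise per printed feature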
# [17] = small-molecule microarray binders of probe aShh, primary screen, biochemical, biotinylated probe, 635/667 nm fluorescence (AID 1114); conditions: higher = more signal;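 further: probe is biotin-labelled aShh protein from a stem cell growth factor screen; measures binding of labelled protein to compounds printed on the slide; score merges feature fluorescence at 667 nm with signal-to-noise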
# [18] = small-molecule microarray binders of probe aNog, primary screen, biochemical, biotinylated probe, 635/667 nm fluorescence (AID 1115); conditions: higher = more signal;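 further: probe is biotinylated aNog protein used at 0.15 µg/mL for 1 h at 4 C; z-score combines 667 nm fluorescence of each spot with its signal to noise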
# [19] = target: Torsin-1A-interacting protein 1 (Homo sapiens) (UniProt Q5JTV8); assay: LAP1 binders from COS7 cell lysate, primary screen, small-molecule microarray, 635/667 nm fluorescence (AID 1116); conditions: COS7-hLAP1 lysate binding, 635 nm fluorescence, higher = more signal
# Chain of Torsin-1A-interacting protein 1 (Homo sapiens) (Q5JTV8 whole entry, looked up): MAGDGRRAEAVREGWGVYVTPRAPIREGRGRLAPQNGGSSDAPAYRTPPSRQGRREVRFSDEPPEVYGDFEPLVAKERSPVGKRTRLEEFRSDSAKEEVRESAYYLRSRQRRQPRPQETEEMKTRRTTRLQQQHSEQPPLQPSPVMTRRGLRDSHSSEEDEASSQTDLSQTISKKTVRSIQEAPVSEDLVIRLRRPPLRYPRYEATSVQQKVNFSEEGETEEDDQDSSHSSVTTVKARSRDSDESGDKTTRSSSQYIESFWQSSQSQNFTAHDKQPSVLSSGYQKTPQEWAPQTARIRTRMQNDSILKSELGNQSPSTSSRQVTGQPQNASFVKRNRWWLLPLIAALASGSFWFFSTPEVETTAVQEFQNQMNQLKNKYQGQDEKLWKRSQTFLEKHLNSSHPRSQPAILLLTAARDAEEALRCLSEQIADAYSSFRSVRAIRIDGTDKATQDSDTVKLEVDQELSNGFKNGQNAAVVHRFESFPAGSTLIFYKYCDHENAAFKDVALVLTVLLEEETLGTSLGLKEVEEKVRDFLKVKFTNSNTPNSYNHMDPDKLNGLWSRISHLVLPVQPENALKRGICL
# [20] = target: Alpha-bungarotoxin (Bungarus multicinctus) (UniProt P60615); assay: alpha-bungarotoxin binders on microarray, profiling panel, artefact control for SMM control protein annotation, biochemical, small-molecule microarray, Alexa647 label, 635/667 nm fluorescence (AID 1117); conditions: alpha-BTX-A647 binding fluorescence, higher = more signal
# Chain of Alpha-bungarotoxin (Bungarus multicinctus) (P60615 whole entry, looked up): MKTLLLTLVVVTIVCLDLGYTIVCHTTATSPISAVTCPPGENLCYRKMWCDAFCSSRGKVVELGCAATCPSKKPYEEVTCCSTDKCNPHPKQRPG
SMILES,composite z-score [1],composite z-score [2],composite z-score [3],z-score [4],composite z-score [5],composite z-score [6],composite z-score [7],composite z-score [8],composite z-score [9],composite z-score [10],composite z-score [11],z-score [12],composite z-score [13],composite z-score [14],composite z-score [15],composite z-score [16],composite z-score [17],composite z-score [18],composite z-score [19],composite z-score [20]
COc1ccccc1CN1C(=O)c2ccccc2[C@@H](C(=O)NCc2ccccc2)[C@@H]1c1ccc(CO)cc1,1.48,-0.262,0.617,-0.263 (inactive),-0.144,0.883,-0.154,-0.113,-0.258,-0.134,0.841,-1.01,0.0458,-0.473,-0.181,-0.124,-0.374,-0.416,0.404,1.78
O=C1[C@H]2C=C(I)[C@H](C[C@@H]2OCCCCO)[C@@]12CO2,1.15,-0.0509,0.0634,0.0898 (inactive),-0.0509,0.0622,-0.15,-0.0542,0.062,0.873,-0.417,-2.55,-0.244,-0.754,-0.749,-0.128,0.133,0.109,0.452,-0.132
CCCC[C@@H]1C[C@H]1[C@@H](NC(=O)c1cccnc1)c1ccc(Cl)cc1,-1.89,0.636,1.38,-2.46 (inactive),-2.18,-2.37,-2.19,-2.37,-2.48,0.0159,-1.05,-2.14,-2.99,0.867,1.69,-0.191,-0.509,0.526,-0.553,-1.36
O=C1O[C@H](c2ccccc2)[C@H](c2ccccc2)N2[C@H]1[C@@H](C(=O)NC[C@H](O)c1ccccc1)[C@]1(C(=O)Nc3ccccc31)[C@H]2c1ccc(O)cc1,0.758,-0.0713,0.489,-0.4 (inactive),1.3,0.476,0.555,0.749,0.964,-1.04,0.69,-0.705,0.733,1.06,0.659,-0.124,-0.138,0.293,0.825,0.771
C=C(/C(=C/C[C@H](OC(C)=O)c1ccc(OCCO)cc1)c1cc(C(=O)OC)ccc1OC)C(C)C,1.53,0.0971,-0.188,-0.045 (inactive),1.12,0.451,-0.296,0.647,0.196,0.326,1.16,-1.19,0.323,1.17,0.116,-0.0721,-0.2,0.775,1.2,0.179
CC[C@@H]1C=C(C(=O)O)[C@H](c2cccc3ccccc23)N1S(=O)(=O)c1ccc(C)cc1,0.819,0.0149,0.0792,0.756 (inactive),0.51,0.466,0.294,0.495,0.153,1.02,0.828,0.0731,0.132,1.45,0.725,0.0742,-0.17,0.526,0.909,-0.158
C=C(CCCC)C(=O)CC[C@@H](OC(C)=O)c1ccc(CO)o1,1.24,-0.269,-0.457,0.251 (inactive),1.12,0.179,-0.353,0.523,0.0693,0.945,0.0497,-1.21,0.523,-0.854,-1.12,-0.18,-0.206,0.0417,2.04,-0.217
CCOC(=O)C[C@H]1[C@H](OC(=O)c2ccc(-c3ccccc3)cc2)[C@@H](NC(=O)c2ccccc2)c2cc(OCCCO)ccc2N1C(=O)c1ccc2ccccc2n1,-0.0092,0.32,0.339,0.00513 (inactive),0.47,0.538,-0.0158,0.309,0.234,-0.466,1.29,-1.09,-0.196,1.2,0.963,-0.0643,-0.0011,0.176,0.629,0.552
C#CCN1[C@@H](Cc2ccc(O)cc2)C(=O)O[C@H](Cc2ccccc2)[C@@H]1/C=C/C1CC1,-0.0032,-0.366,-0.337,1.99 (inactive),0.172,-0.102,0.002,-0.149,0.0874,0.718,-0.513,-3.22,0.207,-0.458,-0.587,-0.18,0.163,-0.113,-0.188,0.0577
C=CCN1C(=O)[C@]2(O[C@H](CCO)[C@@H]([Si](C)(C)c3ccc(OC)cc3)[C@@H]2C)c2cc(N(C=O)c3ccccc3)ccc21,0.465,-0.128,0.348,-2.19 (inactive),-0.0285,-0.116,-0.414,-0.0666,-0.113,0.407,-0.823,-5.14,-0.155,0.393,0.217,-0.096,0.0684,0.337,0.753,0.607
CC(C)[Si](C#CCCCC#N)(Oc1ccccc1Br)C(C)C,0.436,-0.288,-0.536,-0.542 (inactive),0.361,0.693,0.216,0.58,-0.108,0.32,0.845,-0.071,0.0224,-0.154,-0.159,-0.0512,-0.0553,-0.213,0.528,0.453
